Laboratory results taken from PubChem BioAssay AID1347074 (Center for Chemical Genomics, University of Michigan, 2019).
Hit rate of the full screen: of about 47,000 compounds, about 2,800 (6%) were called active. The sample holds actives, similar compounds and a random draw of the others, so the mix is not that of the screen. Unmarked numbers belong to inactive results. Rule as the data show it: active = z-score above about 3 (passing the limit was not always enough); inactive = the rest.

Each compound was assayed against Endoribonuclease Dicer (Homo sapiens) (UniProt Q9UPY3) (assay: Dicer cleavage of pre-miR-21 blockers – biochemical, cat-ELCCA, chemiluminescence, primary screen (AID 1347074;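 also: plate controls were vehicle for no effect and no enzyme for full effect; higher signal means more uncleaved substrate so more Dicer inhibition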)). Details: cat-ELCCA pre-miR-21 Dicer processing, at 25 µM, active compounds read high.
Chain of Endoribonuclease Dicer (Homo sapiens) (Q9UPY3 whole entry, looked up): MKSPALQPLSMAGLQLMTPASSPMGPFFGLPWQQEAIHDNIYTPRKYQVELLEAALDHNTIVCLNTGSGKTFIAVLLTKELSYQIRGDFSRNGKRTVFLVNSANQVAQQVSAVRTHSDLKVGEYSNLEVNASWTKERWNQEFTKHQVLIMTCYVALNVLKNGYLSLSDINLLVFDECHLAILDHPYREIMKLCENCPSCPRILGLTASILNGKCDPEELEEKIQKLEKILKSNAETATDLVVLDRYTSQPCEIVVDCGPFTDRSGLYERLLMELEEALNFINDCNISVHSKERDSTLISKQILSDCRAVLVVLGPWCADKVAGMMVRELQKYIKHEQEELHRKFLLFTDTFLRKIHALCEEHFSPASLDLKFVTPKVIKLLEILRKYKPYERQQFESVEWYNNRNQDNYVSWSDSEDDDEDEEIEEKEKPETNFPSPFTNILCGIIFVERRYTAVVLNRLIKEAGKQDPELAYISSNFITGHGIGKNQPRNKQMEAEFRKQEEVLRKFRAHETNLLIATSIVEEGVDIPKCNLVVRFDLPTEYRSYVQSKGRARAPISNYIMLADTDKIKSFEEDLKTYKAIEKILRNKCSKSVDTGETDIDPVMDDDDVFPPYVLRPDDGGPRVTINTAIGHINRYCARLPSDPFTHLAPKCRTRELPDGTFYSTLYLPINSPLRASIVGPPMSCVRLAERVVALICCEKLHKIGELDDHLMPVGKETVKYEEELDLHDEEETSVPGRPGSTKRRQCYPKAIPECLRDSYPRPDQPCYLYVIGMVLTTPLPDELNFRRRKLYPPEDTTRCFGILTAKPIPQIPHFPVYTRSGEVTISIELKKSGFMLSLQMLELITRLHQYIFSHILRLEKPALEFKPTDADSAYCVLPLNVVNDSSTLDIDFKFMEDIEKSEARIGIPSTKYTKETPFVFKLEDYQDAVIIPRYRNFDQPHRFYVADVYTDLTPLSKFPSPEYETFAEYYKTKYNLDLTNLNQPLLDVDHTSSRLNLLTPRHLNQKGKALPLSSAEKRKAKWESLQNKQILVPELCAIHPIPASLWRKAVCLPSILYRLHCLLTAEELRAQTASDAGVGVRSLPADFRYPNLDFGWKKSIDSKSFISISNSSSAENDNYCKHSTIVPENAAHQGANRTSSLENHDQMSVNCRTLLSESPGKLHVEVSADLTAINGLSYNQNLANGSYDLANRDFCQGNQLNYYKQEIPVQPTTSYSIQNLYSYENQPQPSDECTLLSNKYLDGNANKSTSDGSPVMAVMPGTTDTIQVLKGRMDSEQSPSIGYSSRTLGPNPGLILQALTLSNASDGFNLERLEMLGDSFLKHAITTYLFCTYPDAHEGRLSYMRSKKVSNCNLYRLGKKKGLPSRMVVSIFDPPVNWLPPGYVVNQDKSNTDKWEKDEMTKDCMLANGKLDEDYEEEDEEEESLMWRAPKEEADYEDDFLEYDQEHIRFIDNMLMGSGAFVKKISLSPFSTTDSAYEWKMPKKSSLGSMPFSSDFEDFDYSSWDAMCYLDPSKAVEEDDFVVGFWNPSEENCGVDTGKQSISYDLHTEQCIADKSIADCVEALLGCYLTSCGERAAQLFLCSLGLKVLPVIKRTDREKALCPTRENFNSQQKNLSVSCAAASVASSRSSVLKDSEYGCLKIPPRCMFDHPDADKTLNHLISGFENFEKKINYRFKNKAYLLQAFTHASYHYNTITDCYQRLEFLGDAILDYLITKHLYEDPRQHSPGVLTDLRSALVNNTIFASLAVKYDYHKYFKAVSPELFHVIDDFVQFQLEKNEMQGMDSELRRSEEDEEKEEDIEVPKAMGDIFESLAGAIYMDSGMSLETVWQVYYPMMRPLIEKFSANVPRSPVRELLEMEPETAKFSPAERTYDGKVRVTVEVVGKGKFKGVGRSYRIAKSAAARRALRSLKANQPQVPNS

Compound	z-score
CC(C)(C)C(=O)Nc1ccncc1C(=O)O	-4.04
c1coc(CNc2ncnc3ccccc23)c1	-1.16
COCCCNc1nc(-c2ccccc2)cs1	1.18
O=C1Nc2ccc(Br)cc2C1O (stereo not drawn)	-6.13
Cc1c2occ(-c3ccccc3)c2cc2c1oc(=O)c1ccccc12	2.4
O=C1CC(NCC2CCCCC2)C(=O)N1c1ccccc1 (stereo not drawn)	3.63 (active)
COC(=O)c1ccc(C2Nc3ccccc3NC3=C2C(=O)CC(c2ccccc2)C3)cc1 (stereo not drawn)	3.94 (active)
CCOC(=O)C1=C(C)NC2=C(C(=O)c3ccccc32)C1c1cc(Br)c(OC)c(OC)c1 (stereo not drawn)	1.14
CC1(C)S[C@@H]2[C@H](NC(=O)COc3ccccc3)C(=O)N2C1C(=O)O (stereo partly drawn) (tested in a mixture with another compound)	-0.17
CN1C(=O)C2(/C(=C(/O)c3ccc(Cl)cc3)C(=O)C(=O)N2CC2CCCO2)c2ccccc21 (stereo not drawn)	0.79
COC(=O)c1c(C)oc2ccc(NS(=O)(=O)c3cccc4cccnc34)cc12	3.25 (active)
CNC(=O)CSc1nc2ccccc2[nH]1	1.43
O=C1c2cccc3cc(Br)cc(c23)C(=O)N1CCO	2.14
Cc1cc2n(n1)C(c1cc(C(C)(C)C)c(O)cc1O)Nc1ccccc1-2 (stereo not drawn)	3.4 (active)
Cc1ccc(C(=O)NNc2ncnc3sccc23)cc1	0.13
Nc1cc(=O)[nH]c(SCC(=O)Nc2ccccc2F)n1	1.47
Cc1nc2ccccc2n1C1CC(=O)N(c2ccccc2)C1=O (stereo not drawn)	0.3
c1ccc(Nc2ncnc3sc(-c4ccccc4)cc23)cc1	0.51
Cc1sc2nc(-c3ccccc3F)oc(=O)c2c1C	3.11 (active)
Cn1c(=O)c2c(nc(NCCc3ccccc3)n2Cc2ccccc2)n(C)c1=O	-1.91
CSC(=Nc1ccccc1C(F)(F)F)N1CCCC1	1.69
C=CCOc1ccc(C2c3c(oc4ccccc4c3=O)C(=O)N2c2ccc(C)cn2)cc1 (stereo not drawn)	0.29
Brc1cccc(CN2CCN(Cc3cccnc3)CC2)c1	1.06
O=C(O)C1=Cc2cc(Cl)ccc2OC1	1.52
Cc1cccc(NC(c2cccc(F)c2)c2ccc3ccc(C)nc3c2O)n1 (stereo not drawn)	0.62

Compound	z-score
Cc1ccc(S(=O)(=O)Nc2ccc3ncccc3c2)cc1	0.32
O=[N+]([O-])c1ccc(Sc2ccc(Cl)cc2)nc1	-0.03
O=C(c1cccnc1)N(c1ccc2oc(=O)sc2c1)S(=O)(=O)c1ccccc1	3.74 (active)
CCS(=O)(=O)n1nc(-c2ccc(OC)cc2)nc1SC	3.58 (active)
O=C(O)CCc1nc2ccccc2[nH]c1=O	-2.59
Cc1ccc2nc(-c3ccc(NS(=O)(=O)c4ccc(Cl)s4)cc3)sc2c1	4.31 (active)
CN1CCc2c(sc3c2C(=O)NC(c2ccc(Br)cc2)N3)C1 (stereo not drawn)	-0.13
CCOc1ccc(-c2cc(O)cc3sc(=O)oc23)cc1	5.74 (active)
O=C(Nc1nc2ccsc2c(=O)s1)c1ccccc1	-0.44
CN(C)/C=C1\C(=O)c2ccc(Cl)cc2N(Cc2c(F)cccc2Cl)S1(=O)=O	-0.82
CN(C)C(=O)Nc1ccc(C(C)(C)C)cc1	0.46
CS(=O)(=O)n1nc(-c2ccccc2)nc1NCc1ccco1	4.95 (active)
Cc1cc(C)c2c(N)c(-c3n[nH]c(=S)n3C)sc2n1	-3.29
Cn1c(C(=O)O)ccc1S(=O)(=O)N(Cc1ccccc1)Cc1ccccc1	-0.36
CCOC(=O)N1CCc2c(sc3c2C(=O)NC(c2ccccc2F)N3)C1 (stereo not drawn)	1.08
Oc1ccccc1C=NCCCN=Cc1ccccc1O	4.14 (active)
CCOC(=O)Cc1nnc2c(Nc3cccc(Br)c3)nc3nonc3n12	3.07 (active)
CC(C)c1cc(C(C)C)c(S(=O)(=O)NCc2cccnc2)c(C(C)C)c1	-0.34
O=C1N(c2ccccc2)C(=Nc2ccccc2)SC12CC2	4.33 (active)
Cn1c(=O)c(C#N)c(O)c2ccccc21	0.83
CCCC1CCc2c(sc(NC(=O)COc3ccc(Cl)cc3)c2C(N)=O)C1 (stereo not drawn)	-0.31
O=C(Nc1cccc(Br)c1)c1csc2c1CCCC2	5.59 (active)
Cc1ccc(OS(=O)(=O)c2ccc(F)cc2)c([N+](=O)[O-])n1	-1.06
COC(=O)/C=C(\Nc1ccccc1Oc1ccc(Cl)cc1Cl)C(=O)OC	2.01
Cc1nc2ccccc2n1CCOc1ccc(Cl)cc1	0.74

Compound	z-score
CC1CCc2c(sc3ncnc(SC(C)C(=O)O)c23)C1 (stereo not drawn)	-0.91
Cc1cc(C)c2c(n1)sc1c(=O)n(/N=C/c3ccc4c(c3)OCO4)c(C)nc12	-0.06
Cc1cc(C)c2c(-n3cccc3)c(C(=O)c3ccc(Cl)cc3)sc2n1	-2.32
CC(C)=Cc1nc2cccc(F)c2c(=O)o1	0.25
CCCc1cc(-c2n[nH]c(C)c2-c2ccc3c(c2)OCCO3)c(O)cc1O	7.51 (active)
CN(C)/C=C/c1nnnn1-c1ccc(Br)cc1	2.13
O=C(Nc1sc2c(c1C(=O)O)CCCC2)c1cc2ccccc2o1	0.75
O=[N+]([O-])c1cc(-c2cnc3ccccc3n2)ccc1Sc1ccccn1	15.7
COc1ccc(-n2ncc(C(=O)NCc3c(Cl)cccc3Oc3ccccc3)c2C)cc1	-2.95
CCCc1ccc(C(=O)NNc2ccc(C)cc2C)cc1	4.39 (active)
CC12CCC(C(=O)O)(CC1=O)C2(C)C (stereo not drawn)	2.29
O=C(Nc1ccc(F)cc1F)N1CCN(c2ccccn2)CC1	2.53
COc1ccc(Cc2nc(-c3ccc(OC)cc3)no2)cc1	0.51
Cc1nn2c3c(cnc2c1-c1ccc(F)cc1)C(=O)CC(c1cccc(Cl)c1)C3 (stereo not drawn)	0.34
COCCOC(=O)C1=C(C)NC2=C(C(=O)CC(C)(C)C2)C1c1ccc(Br)cc1 (stereo not drawn)	-0.9
CN(C)C(=O)Sc1nnc(C2CC2)n1-c1ccc(Cl)cc1	15.9
Cc1nc2cc(-n3c(O)c[nH]c3=O)ccc2s1	1.96
CC(C)(C)NC(=S)Nc1ccc(F)c(Cl)c1	16.8
Cc1cc(NC(=O)CCC2COc3ccccc3O2)no1 (stereo not drawn)	0.67
NC(=O)c1c(NC(=O)CSc2nc3ccccc3o2)sc2c1CCC2	0.14
O=C(NNc1nc(-c2ccc(F)cc2)cs1)c1ccc(Cl)cc1	5.33 (active)
Cc1ccc(C)c(-c2nc(C)sc2CC(=O)O)c1	0.81
O=C(c1cccs1)N1CCN(Cc2ccc3c(c2)OCO3)CC1	0.63
CCCCCCC#Cc1cncc(-c2nnc(SCC(=O)Nc3ccccc3)n2C)c1	0.64
COc1cc(O)ccc1C1Nc2c(C)cc(C)cc2-c2cc(C)nn21 (stereo not drawn)	2.86

Compound	z-score
COCCCNC(=O)Cn1cc(C(=O)C2CC2)c2ccccc21	1.99
O=C(Nc1ccccc1)Nc1ccc(C(F)(F)F)cn1	0.31
O=C(CSc1nc(-c2ccc(F)cc2)cc(C(F)(F)F)n1)N1CCOCC1	-0.77
CNC(=O)NC(=O)CSc1ncnc2sc(-c3ccccc3)cc12	-1.14
C=CCNC(=O)CSc1nc2c(c(C(F)(F)F)n1)CCc1ccccc1-2	1.7
COc1ncnc2sc(C(=O)O)c(C)c12	0.21
COC(=O)c1sccc1Oc1ccc(Cl)cc1[N+](=O)[O-]	-0.2
N#Cc1ccc(N2CCN(C(=O)c3cc(-c4ccc(Cl)cc4)oc3C(F)(F)F)CC2)cc1	0.32
COc1cccc(/C=N/NC(=S)Nc2cc(C(F)(F)F)cc(C(F)(F)F)c2)c1O	5.84 (active)
CCOCc1ccc2oc(C(=O)OCCN(CC)CC)cc2c1	0.17
COc1csc2nc(C)cc(C)c12	2.93
O=C1c2ccccc2C(=O)N1CN1CCC(CCCC2CCN(CN3C(=O)c4ccccc4C3=O)CC2)CC1	2.46
NS(=O)(=O)c1ccc2c(c1)OCCO2	-0.87
Nc1nc(COc2ccccc2Cl)ncc1S(=O)(=O)c1ccccc1	-2.39
CCOc1ccc(S(=O)(=O)N2CCSC2c2cccc(Cl)c2)cc1 (stereo not drawn)	1.41
O=C1CC(=O)CC(c2cccc(Cl)c2)C1	-0.3
COC(=O)c1cc(NC(=O)NC(=O)c2c(Cl)cccc2Cl)ccc1S(=O)(=O)Cc1ccc(Cl)cc1	1.45
COc1ccc(-c2nn3c(-c4ccc(OC)cc4)nnc3c3ccccc23)cc1	3.15 (active)
CC1=C(C(=O)OCC2CCCO2)C(c2cccs2)C2=C(CC(c3cccs3)CC2=O)N1 (stereo not drawn)	1.27
Cc1nc(-c2ccc(S(=O)(=O)N3CCCN(c4ncc(C(F)(F)F)cc4Cl)CC3)s2)cs1	-1.58
COC(NC(=O)c1ccccc1)(C(F)(F)F)C(F)(F)F	-0.72
S=c1[nH]nc(CSCc2nc(-c3ccccc3)cs2)n1-c1ccc(Cl)cc1	-0.05
O=C1c2ccccc2C(=O)C1c1ccccc1	0.31
